GPR151 activ = activates the human receptor GPR151. PathHunter beta-arrestin GPR151 cells, luminescence. activation, % at 11.2 µM. Q8TDV0. 1% of 650,000 active. AID 1508602; in the data active means activation above about 4.9%;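 further: 0% = median of compound wells and 100% = cells with positive control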
Target sequence (Q8TDV0 whole entry, looked up): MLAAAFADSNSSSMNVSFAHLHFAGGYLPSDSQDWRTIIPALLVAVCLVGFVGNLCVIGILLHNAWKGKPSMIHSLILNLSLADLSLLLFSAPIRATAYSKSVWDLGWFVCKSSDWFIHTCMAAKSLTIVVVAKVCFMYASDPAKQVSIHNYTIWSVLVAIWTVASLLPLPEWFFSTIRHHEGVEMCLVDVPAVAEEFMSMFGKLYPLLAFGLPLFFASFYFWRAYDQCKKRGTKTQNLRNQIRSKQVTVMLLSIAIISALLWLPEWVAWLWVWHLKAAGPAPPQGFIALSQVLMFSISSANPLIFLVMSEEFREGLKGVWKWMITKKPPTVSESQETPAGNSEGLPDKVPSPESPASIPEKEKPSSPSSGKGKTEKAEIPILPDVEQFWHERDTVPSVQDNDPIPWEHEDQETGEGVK
MITF inh = human MITF inhibition, primary screen. inhibition, % at 2.6 µM. AlphaScreen MITF homodimerization, bead proximity signal. 0.91% of 650,000 active; in the data active means inhibition above about 50%;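 further: 0% = vehicle wells with protein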
FBW7 act = human FBW7 E3 ligase activation, primary screen | AID 1259310 | Q969H0 | 0.13% of 650,000 active | AlphaScreen FBW7–phospho-cyclin E peptide binding, activator screen | normalized activity (activation), % at 26.1 µM; in the data active means normalized activity above about 1.9%;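 further: purified mutant Fbw7 with reduced substrate affinity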
TEAD-YAP block = TEAD-YAP interaction inhibition | HEK-TIYL cells, TEAD-Gal4/YAP UAS-luciferase luminescence | inhibition, % at 9.12 µM | 1.4% of 640,000 active; in the data active means inhibition above about 32%;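 further: 0% = median of test compound wells and 100% = reference inhibitor wells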
* marks the source's active call; other numbers are inactive results; ! = a repeat was not active. Compounds with a hit are over-represented: about 3.5% of the library has one in this group of screens.

SMILES	GPR151 activ	MITF inh	FBW7 act	TEAD-YAP block
NC(=O)c1ccccc1Nc1cc(NC(=O)Cc2ccc(F)c(F)c2)ncc1Cl	-1	10	0	83*
Cc1cc(NC(=O)c2ccccc2Cl)ccc1O	-4	-23	0	83*
c1ccc(-c2cnn3c(NCCc4ccccn4)ccnc23)cc1	1	-22	0	57*
Cc1ccc(/C=c2\sc3nc4ccccc4n3c2=O)s1	-1	-5	0	54*
CCOC(=O)CN1C(=O)C(O)(CC(=O)c2cccc([N+](=O)[O-])c2)c2ccccc21 (stereo not drawn)	1	1	0	3
CCOC(=O)N1CCN(c2c(NCC(OC)OC)c(=O)c2=O)CC1	0	-8	0	-10
CCS(=O)(=O)N1CCN(Cc2nc(-c3ccc(Cl)cc3)cs2)CC1	0	-3	0	33*
O=C(O)c1cccc(COc2ccc3ccccc3c2)c1	-13	-26	0	86*
Cc1ccc2cc3c(nc2c1)OCC(=O)N(Cc1ccco1)C3	-1	15	0	-21
Nc1ccc2nc3c(c(Cl)c2c1)CCCC3	1	9	0	33*
Cc1sc2ncnc(SCc3cc(=O)oc4cc(O)c(O)cc34)c2c1C	-2	64*	0	9
CCOC(=O)/C(C#N)=C/NC(=O)Nc1ccc(C)cc1	0	7	0	7
Cc1ccc(C(=O)NCCc2nnc3n2CCN(Cc2cccc(OCCO)c2)CC3)cc1	1	14	0	12
O=C(Nc1nc2ccccc2[nH]1)c1ccc(Cl)cc1Cl	-11	-10	0	84*
CCc1ccccc1NC(=O)c1sc2nc3c(cc2c1N)C(=O)CC(C)(C)C3	0	6	0	3
CC(C)N(CCNC(=O)c1csc(NCc2cccnc2)n1)C(C)C	2	4	0	4
COc1ccc(S(=O)(=O)Nc2cc(S(N)(=O)=O)ccc2C)cc1	2	-2	0	3
CC(C)n1cnc2c(NC3CC3)nc(-c3ccc(C(N)=O)cc3)nc21	-1	13	1	40*
c1csc(-c2cn3nc4c(nc3n2)CCCC4)c1	-6	2	0	34*
Cc1sc(N(CC(=O)O)c2ccccc2)nc1-c1ccccc1	-1	-16	0	-5
COc1cc(NC(=O)C2COc3ccccc3C2)ccc1-c1cn[nH]c1 (stereo not drawn)	2	-1	0	2
CCOc1ccccc1NS(=O)(=O)c1ccc2c(c1)SCC(=O)N2	0	5	0	5
Fc1ccccc1-c1cc(NCCCN2CCOCC2)nc(-c2ccccn2)n1	1	17	-1	37*
O=C(Cc1c[nH]c2ccccc12)N1CCC[C@@H]2CN(Cc3ccsc3)CC[C@H]21	0	-18	0	2
CC(=O)C1=C(c2ccccc2)N(C(C)=O)n2cnnc2S1	1	-5	0	16
SMILES	GPR151 activ	MITF inh	FBW7 act	TEAD-YAP block
COC(=O)COc1ccc2c(C)c(C)c(=O)oc2c1C	-1	8	1	3
O=C(COc1ccc([N+](=O)[O-])cc1)OC1CCS(=O)(=O)C1 (stereo not drawn)	-1	15	0	4
O=C(Nc1nc(-c2ccccc2)cs1)c1cc([N+](=O)[O-])ccc1Cl	-1	12	0	33*
Cc1cnc(Nc2ccc(N3CCNCC3)cc2)cc1Nc1ccccc1C(N)=O	-1	18	0	33*
Cc1cc(N2CCC(C(=O)O)CC2)nc(-c2ccccc2)n1	4	6	0	11
O=C(NCc1ccc2c(c1)OCO2)c1cc(-c2ccccc2Cl)nc2ccccc12	0	7	0	19
COc1ccc(-c2nc3ncnc(Nc4cc(OC)c(OC)c(OC)c4)c3[nH]2)cc1	-3	4	0	50*
NNC(=O)c1cncn1-c1ccccc1	0	-16	0	37*
COc1ccccc1/C=C/c1nn2c(-c3ccccc3OC)nnc2s1	2	-3	0	54*
CC(C)(O)C#Cc1ccc(C(N2CCOCC2)N2CCOCC2)cc1	-1	-8	0	-2
O=C(Nc1noc2ccccc12)c1ccccc1	-8	-10	0	51*
COc1ccc(-c2coc3cc(O)ccc3c2=O)cc1	-3	25	0	53*!
CCOC(=O)CC(NC(=O)Cc1ccccc1)c1ccccc1Cl (stereo not drawn)	-1	-1	0	-1
CCOC(=O)c1c(C)oc2cc(C)c(NS(=O)(=O)c3cccs3)cc12	1	5	0	46*
Cc1ccc(C2C(C#N)=C(N)N(N(C)C)C3=C2C(=O)CC(c2ccccc2)C3)cc1 (stereo not drawn)	2	7	0	3
CCCCNCC(=O)Nc1ccccc1N1CCCCCC1	0	12	0	4
OCC#CCSc1ncnn1-c1ccccc1	1	12	7.2*	0
COc1ccc(CN2CCN(C(=O)c3cccnc3)CC2)c(OC)c1	1	44	0	-4
CCOC(=O)c1c(C)[nH]c2ccc(Oc3nc(OC)cc(OC)n3)cc12	2	-3	0	41*
CCOc1ccc(S(=O)(=O)Nc2ccc3oc(C)c(C(=O)OC(C)C)c3c2)cc1	-1	10	1	8
CCCS(=O)(=O)c1ncc(Cl)c(C(=O)Nc2ccc(C(=O)OC)cc2)n1	-1	5	0	43*
Oc1c(C(c2ccccn2)N2CCCCC2)ccc2cccnc12 (stereo not drawn)	0	99*	0	39*
Cc1nnc(N/N=C/c2cc(Br)ccc2O)[nH]c1=O	1	114*	-1	90*
COc1ccc(/C=C2\SC(=Nc3ccc(F)cc3)NC2=O)cc1O	1	22	0	52*
O=C1c2cccc3cccc(c23)C(=O)N1CCN1CCN(CC(O)COc2ccccc2Cl)CC1 (stereo not drawn)	-1	2	0	8
SMILES	GPR151 activ	MITF inh	FBW7 act	TEAD-YAP block
O=C1CCCN1CCCNc1nc(Nc2nccc3ccccc23)nc2c1ncn2-c1ccsc1	2	-1	0	59*
CCOc1ccc(C)cc1S(=O)(=O)Nc1ccc(I)cc1	1	-5	0	42*
CCOCCCNC(=O)c1ccc(Sc2ccc(Br)cc2)c([N+](=O)[O-])c1	4	7	0	7
COc1ccccc1CNc1ncnc2sc(C)cc12	-1	0	0	32*
CCN1CCN(CC(O)CN2CCn3c4c(c5cc(C6CCCCC6)ccc53)CCCC42)CC1 (stereo not drawn)	-1	51*	0	-1
CCOC(=O)C1=CN(C)C=C(C(=O)OCC)C1c1cc(OC)c(OC)c(OC)c1	-1	10	0	5
Cc1[nH]n(-c2ccccc2)c(=O)c1/C=N/NC(C)(C)C	-1	-17	-1	0
COc1ccc(C(=O)N/N=C(\C)CC(=O)Nc2cccc3c2CCCC3)cc1OC	-1	9	0	32*

Assay outcomes from PubChem.
